Test results published in PubChem BioAssay AID1851 (National Center for Advancing Translational Sciences (NCATS), 2009).
The campaign covered roughly 16,000 compounds. About 4,000 (25%) were called active. About 26% were inconclusive and are not listed. These entries were drawn from the full list. A number with no mark means an inactive call. Calls come from the whole dose curve; as a rule, active = well fitted curve in the direction sought with a large enough effect; inconclusive = small, poorly fitted or top-dose-only effect, or effect the other way; inactive = no such curve, though single readings can be large or run the other way.

target: Cytochrome P450 2C9 (Homo sapiens) (UniProt P11712); test: Cytochrome panel assay with activity outcomes; details: recombinant CYP, pro-luciferin dealkylation, luminescence, p450-cyp2c9; series mostly up to 57.1 µM; activity, negative = inhibition: at the top concentration
% is set by controls: 0 for no effect and ±100 for the full control effect.

Chain of Cytochrome P450 2C9 (Homo sapiens) (P11712 whole entry, looked up): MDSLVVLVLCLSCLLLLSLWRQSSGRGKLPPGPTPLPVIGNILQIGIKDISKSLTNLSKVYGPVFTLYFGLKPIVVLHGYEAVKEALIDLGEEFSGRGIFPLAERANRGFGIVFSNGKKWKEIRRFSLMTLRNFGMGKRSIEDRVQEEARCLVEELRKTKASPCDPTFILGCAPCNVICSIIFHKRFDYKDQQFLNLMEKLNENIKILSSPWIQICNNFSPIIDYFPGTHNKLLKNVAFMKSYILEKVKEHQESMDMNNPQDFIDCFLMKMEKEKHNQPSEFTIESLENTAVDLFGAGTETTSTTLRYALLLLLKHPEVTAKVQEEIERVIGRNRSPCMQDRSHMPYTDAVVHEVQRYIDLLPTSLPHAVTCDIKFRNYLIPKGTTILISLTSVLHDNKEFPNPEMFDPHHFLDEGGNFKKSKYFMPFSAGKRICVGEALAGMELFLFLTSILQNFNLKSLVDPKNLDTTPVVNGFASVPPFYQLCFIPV

Row | SMILES | activity, negative = inhibition | AC50
1 | CNc1cc(-c2c(C)noc2C)ncn1 | 9.86% [at 2.29 µM] | 
2 | Cc1ccc(S(=O)(=O)CCC(=O)Nc2nc3c(s2)CCCC3)cc1 |  | 1.12 µM (active)
3 | O=C(NC1CCCCC1)C(c1cccs1)N(Cc1cccs1)C(=O)c1ccco1 (configuration not stated) |  | 8.91 µM (active)
4 | CCOC(=O)c1[nH]c(C(=O)O)c(CCN(CC)CC)c1C |  | inactive
5 | N#CC1=C(N)OC2=C(CC/C2=C\c2ccccc2)C1c1ccccc1 (configuration not stated) |  | 0.355 µM (active)
6 | CN1CCN(c2ncc3ncc(=O)n(-c4ccccc4)c3n2)CC1 | 15.8% | 
7 | CCCOc1ccc(C(=O)CCNc2ccc(C)c(Cl)c2)cc1 | 1.11% | 
8 | Cc1ccc(-c2ccc(=O)n(CC(=O)NCc3ccco3)n2)cc1 |  | 7.94 µM (active)
9 | CCOC(=O)c1cc(-c2ccccc2)sc1NC(=O)c1ccc(OC)cc1 |  | 11.2 µM (active)
10 | Cc1ccc(C(c2ccc(C)o2)c2cccc([N+](=O)[O-])c2O)o1 |  | 1.26 µM (active)
11 | CN(Cc1ccco1)c1cc(-c2ccccc2C(F)(F)F)ncn1 | 9.45% [at 2.29 µM] | 
12 | COc1ccc(-n2c(=O)c(-c3cc(F)cc(F)c3)nc3cnc(N4CCOCC4)nc32)cc1 | -5.13% | 
13 | COc1ccc(NC(=O)c2ccc(COc3ccccc3)o2)cc1 |  | 0.251 µM (active)
14 | CC(NC(=O)OCc1ccccc1)C(=O)NCC1CCCO1 (configuration not stated) | 4.27% | 
15 | O=C(O)/C=C\C(=O)N1Cc2cc3ccccc3nc2C1 | 10.3% [at 11.4 µM] | 
16 | N#Cc1cccc(NC(=O)N2CCC3(CC2)CCN(C(=O)c2ccco2)CC3)c1 | -22.8% | 
17 | O=c1c(-c2cccs2)nc2cnc(Oc3ccccc3)nc2n1C1CC1 |  | 3.16 µM (active)
18 | O=C(/C=C/c1ccc(Cl)cc1)Nc1ccc(N2CCCCC2)cc1 | -9.43% | 
19 | O=C(c1ccncc1)N1CCC2(CCN(Cc3nccs3)CC2)CC1 | 2.77% | 
20 | COc1cccc(C2=NOC(C(=O)NCc3ccccc3)C2)c1 (configuration not stated) | 15.8% | 
21 | Cc1ccc(S(=O)(=O)N[C@H]2COC(=O)C/C=C\[C@H](C)[C@@H](NS(=O)(=O)c3ccc(C)cc3)COC(=O)C/C=C\[C@@H]2C)cc1 | -6.21% [at 11.4 µM] | 
22 | Cc1ccc(SCCNC(=S)Nc2ccc(C)c(C)c2)cc1 |  | 12.6 µM (active)
23 | O=C(CC(=O)N/N=C\c1c(Cl)cccc1Cl)NCc1ccccc1 | -20.1% | 
24 | COc1cccc(/C=N/NC(=O)c2c(-c3ccccc3)noc2C)c1 |  | 3.55 µM (active)

Row | SMILES | activity, negative = inhibition | AC50
25 | Cc1cc(C)n2c(SCC(=O)N(C)C3CCS(=O)(=O)C3)nnc2n1 (configuration not stated) | -6.22% | 
26 | NC(=O)C[C@H](NC(=O)Cc1ccc(O)cc1O)C(=O)O | -3.79% | 
27 | C#CCCCO/N=C1/C[C@@H](O)[C@@H](O)[C@@H]2[C@@H]3C(=O)N(Cc4ccccc4)C(=O)[C@H]3CC[C@H]12 | -13.5% [at 11.4 µM] | 
28 | O=C(c1ccncc1)N1CCC[C@@]2(CCN(c3ccccc3)C2)C1 | 10.9% | 
29 | COc1ccc(C(N)=O)cc1NC(=O)c1cccc(F)c1 | -18.9% | 
30 | CCNC(=O)CSc1nnc(C2CC2)n1-c1ccccc1 | -23.2% | 
31 | CCCc1nc(SCC(=O)NNC(=O)C2CCCCC2)c2ccccc2n1 | 5.32% | 
32 | CO[C@@H]1COC(=O)CC=C[C@@H](C)[C@@H]2C=C[C@@H](O)[C@@H](COC(=O)C/C=C\[C@H]1C)O2 | -2.62% [at 11.4 µM] | 
33 | Cc1sc(NC(=O)/C=C/c2ccc(C(C)C)cc2)c(C#N)c1C | 24.1% | 
34 | CS(=O)(=O)N1CCC2(CCCN(c3ccncc3)C2)CC1 |  | 0.0794 µM (active)
35 | N#CCCn1c(=O)c(CCc2ccccc2)nc2cnc(OCc3ccccc3)nc21 |  | 15.8 µM (active)
36 | CN(C)C(=O)c1ccc(-c2ccc3ncnc(Nc4ccccc4)c3c2)cc1 | 15.4% [at 2.29 µM] | 
37 | CC1=N[C@@](C)(COC(=O)[C@]2(C)N[C@](C)(CO)CO2)COC1=O | 11% [at 11.4 µM] | 
38 | CCOC(=O)N/N=C/c1ccccc1F | -7.31% | 
39 | Cc1cc(C)nc(SCC(=O)N/N=C\c2sccc2C)n1 | -15.8% | 
40 | FC(F)(F)c1ccccc1-c1cncnc1NCCN1CCOCC1 | -5.4% [at 2.29 µM] | 
41 | Cc1cc(C)nc(NS(=O)(=O)c2ccc(N)cc2)n1 | 22.1% [at 25.6 µM] | 
42 | CCSc1nnc2n(N)c(=O)c3ccccc3n12 | -10.6% | 
43 | O=C(Cc1ccccc1)NCCSCc1ccc(Cl)cc1 |  | 3.98 µM (active)
44 | c1ccc(CNc2nc(-c3ccoc3)nc3ccccc23)cc1 | -16.4% [at 2.29 µM] | 
45 | CC(C)C(=O)NCCn1ccc2ccccc21 | -28.7% | 
46 | O=C(CSc1ccc(Cl)cc1)Nc1cccc(-c2nc3ncccc3o2)c1 |  | 3.16 µM (active)
47 | c1ccc(Nc2nc(-c3cccnc3)nc3ccccc23)cc1 | -0.938% [at 2.29 µM] | 
